Records with an inconclusive call do not appear. Some structures have more than one record in an assay (separate samples or runs), and their calls can disagree. Calls of active or inactive are those of the source. Rule for the calls: active = hit-call score of the fitted dose curve at least 0.9, where 1 is the maximum; inconclusive = response in the unintended direction; inactive = score below 0.9.

Sequence of human Peroxisome Proliferator-activated Receptor delta (PPARd), PPARD (gene 5467) (Q03181 whole entry, looked up): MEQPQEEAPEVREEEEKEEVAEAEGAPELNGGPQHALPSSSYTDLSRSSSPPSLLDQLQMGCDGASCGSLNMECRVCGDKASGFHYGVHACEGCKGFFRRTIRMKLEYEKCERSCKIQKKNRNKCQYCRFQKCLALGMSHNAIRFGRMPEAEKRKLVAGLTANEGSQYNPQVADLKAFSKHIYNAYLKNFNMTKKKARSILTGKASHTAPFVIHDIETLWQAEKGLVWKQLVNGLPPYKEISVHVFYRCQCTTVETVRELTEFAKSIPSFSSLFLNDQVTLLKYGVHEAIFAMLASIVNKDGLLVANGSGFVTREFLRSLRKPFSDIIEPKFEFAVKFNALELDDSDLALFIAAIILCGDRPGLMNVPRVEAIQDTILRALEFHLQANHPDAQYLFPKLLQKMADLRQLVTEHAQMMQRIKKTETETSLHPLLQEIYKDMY

The experiment deals with human Peroxisome Proliferator-activated Receptor delta (PPARd), PPARD (gene 5467) (UniProt Q03181). Put plainly: ATG_PPARd_TRANS: Attagene TRANS-FACTORIAL HepG2 Assay for human Peroxisome Proliferator-activated Receptor delta (PPARd) (AID 2283002). Here is the method:
ATG_TRANS is a cell-based, multiplexed-readout assay that uses HepG2, a human liver cell line, with measurements taken at 24 hours after chemical dosing in a 24-well plate.ATG_PPARd_TRANS is one of 30 assay component(s) measured or calculated from the ATG_TRANS assay. It is designed to make measurements of mRNA induction, a form of inducible reporter, as detected with fluorescence intensity signals by Reverse transcription polymerase chain reaction (RT-PCR) and Capillary electrophoresis technology.Data from the assay component ATG_PPARd_TRANS was analyzed into 1 assay endpoint. This assay endpoint, ATG_PPARd_TRANS, was analyzed in the positive analysis fitting direction relative to DMSO as the negative control and baseline of activity. Using a type of inducible reporter, measures of mRNA for gain-of-signal activity can be used to understand the reporter gene at the transcription factor-level as they relate to the gene PPARD. Furthermore, this assay endpoint can be referred to as a primary readout, because this assay has produced multiple assay endpoints where this one serves a reporter gene function. To generalize the intended target to other relatable targets, this assay endpoint is annotated to the nuclear receptor intended target family, where the subfamily is non-steroidal.
Human liver HepG2 cells are transiently transfected with multiple reporter transcription units (MRTUs) in 6-well plates using FuGene 6 reagent (Roche; 3 ml FuGene/1 mg DNA). The MRTU constructs are regulated by a cis-regulating element (promoter). […] A major difference between the CIS and TRANS system is that in CIS activities of endogenous TFs are measured, whereas the TRANS assay evaluates changes in activities of exogenous, chimeric NR-Gal4 proteins. […] At the end of 24 hour incubation, total RNA was isolated using TriZol reagent (Invitrogen). The isolated RNA is then reverse-transcribed using oligo(dT) primer and Mo-MLV reverse transcriptase (Invitrogen) with DNAse I (Ambion) treatment for 30 min. The one-tenth of the produced cDNA was amplified by PCR using Taq DNA polymerase (Invitrogen) and two reporter sequence-specific primers. The PCR products were fluorescently labeled by primer extension with 6-arboxyfluorescein (6-FAM) 5'-labeled reporter sequence-specific primer (2 min at 95 C, 20 s at 68 C and 10 min at 72 C) and these products were digested with 5U of HpaI (New England Biolabs) for 2h at 37 C. The fragments were purified using Qiaquick PCR columns (Qiagen), analyzed on an ABI 3130xL genetic analyzer (Applied Biosystems) with peak positions identified by using a set of X-rhodamine (ROX)-labeled MapMarker1000 molecular weight standards (BioVentures). The raw capillary electrophoresis data was processed using Attagraph software (Attagene).
Consider `COC1=CC(=O)C[C@@H](C)[C@]12Oc1c(Cl)c(OC)cc(OC)c1C2=O`, for which the call was inactive. In the case of `CC(C)[C@@H]1CC[C@@H](C)C[C@H]1O`, the call was inactive. Same read-out and setting: next, `Cc1cc(Cc2cc(C)cc(C(C)(C)C)c2O)c(O)c(C(C)(C)C)c1`: “inactive”. The same measure, in the same setting: next, `CCCCCCCCCCCCCCCC(=O)OC`: “inactive”; `NS(=O)(=O)O`: “inactive”; `CCOC(C)=O`: “inactive”.

Consider `O=C(Nc1ccc(Cl)c(Cl)c1)c1cc(Cl)cc(Cl)c1O`, for which the compound was called inactive. Turning to `C=CCOCC(CO)(CO)CO`, the outcome was inactive. For the compound `CCN(CC)CC`, the compound was called inactive.

Regarding `CCCCCCCCC(C)=O`, the result was inactive. Still for that read-out and setting: next, `FC(F)(F)C(F)(F)C(F)(F)C(F)(F)I`: “inactive”; `Oc1cccc2c(O)cccc12`: “inactive”. On the same count and under the same terms, next, `Nc1ccc(O)c(C(=O)O)c1`: “inactive”. Still for that read-out and setting: next, `O=C1NS(=O)(=O)c2ccccc21`: “inactive”; `O=S(=O)(c1ccc(OCc2ccccc2)cc1)c1ccccc1O`: “inactive”. As for `CC(C)(C)c1ccc(O)c(O)c1`, the call was inactive. Same read-out and setting: next, `FC(F)(F)N1C(F)(F)C(F)(F)OC(F)(F)C1(F)F`: “inactive”; `OCCN1CN(CCO)CN(CCO)C1`: “inactive”.

Regarding `CCCCCCCCCCCC(=O)O`, the outcome was inactive.

Turning to `O=c1cc(-c2ccccc2)oc2ccc3ccccc3c12`, the outcome was inactive. On to `c1cc2cccc3c4cccc5cccc(c(c1)c23)c54`, for which the compound was called inactive. As for `O=C1c2ccc(O)c(O)c2C(=O)c2c(O)ccc(O)c21`, the outcome was inactive. `C[N+](C)(CCCNS(=O)(=O)CCC(F)(F)C(F)(F)C(F)(F)C(F)(F)C(F)(F)C(F)(F)F)CC(=O)[O-]`: the compound was called inactive. Regarding `O=C1c2ccccc2C(=O)c2c(O)c(O)cc(O)c21`, the result was inactive. Turning to `O=C(NCc1ncc(C(F)(F)F)cc1Cl)c1c(Cl)cccc1Cl`, the compound was classed as inactive. Still for that read-out and setting: the result for `CCCCN(C)C` reads “inactive”; that for `CC1CCC(CO)CC1` (stereo not given), “inactive”.

For `O=C(CC(=O)C(F)(F)C(F)(F)C(F)(F)F)c1cccs1`, the compound was classed as inactive. Still for that read-out and setting: next, `CCCCCc1ccc(O)cc1`: “inactive”; `N=C(N)c1ccc(OCCCCCOc2ccc(C(=N)N)cc2)cc1`: “inactive”; `CN(CCO)S(=O)(=O)C(F)(F)C(F)(F)C(F)(F)C(F)(F)C(F)(F)C(F)(F)C(F)(F)C(F)(F)F`: “inactive”.

`COC(=O)C(F)(F)C(F)(F)C(F)(F)C(F)(F)C(F)(F)F`: the call was inactive. Still for that read-out and setting: the result for `CCCCCC(C)OC(=O)COc1ccc(Cl)c2cccnc12` (stereo not given) reads “inactive”; that for `CC1=NN(c2ccccc2)C(=O)C1`, “inactive”. Regarding `NC(=NCCCCCCN=C(N)/N=C(\N)Nc1ccc(Cl)cc1)/N=C(\N)Nc1ccc(Cl)cc1`, the concentration at half-maximal activity (AC50) is 24.5 µM (active) and the call was inactive. Take `Nc1ccn([C@@H]2O[C@H](CO)[C@@H](O)C2O)c(=O)n1` (stereo not given in full): the AC50 is 56.6 µM (active). Consider `O=C(O)c1cccc(C(=O)O)n1`, for which the compound was classed as inactive.

Consider `OCC1CCC(CO)CC1` (stereo not given), for which the compound was classed as inactive. Regarding `CCc1ccccc1O`, the outcome was inactive.

These data come from PubChem BioAssay (EPA / NIEHS).
